Inconclusive results are not listed. Active and inactive are the calls of the source. Unless noted, the call rests on the fitted dose curve.
Tests used:
[1] = target: Gonadotropin-releasing hormone receptor (Homo sapiens) (UniProt P30968); assay: Human gonadotropin-releasing hormone receptor (GnRHR) small molecule agonists, calcium flux assay in GnRHR-HEK293 cells (AID 1920063); further: nearly all actives have a fitted effect of over 35% in size
Procedure, shortened: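 Compounds dissolved in DMSO are pin-transferred onto dye-loaded GnRHR-HEK293 cells, which were seeded 18 h before at 37 C/5% CO2. Calcium signal is read as fluorescence intensity at 1 s intervals for 3 min.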

[2] = target: KiSS-1 receptor (Homo sapiens) (UniProt Q969F8); assay: Human kisspeptin (KISS1R) small molecule agonists, calcium flux assay in KISS1R-HEK293 cells (AID 1920064; active means well fitted activation curve with a large enough effect in the repeat runs)
Sequence of KiSS-1 receptor (Homo sapiens) (Q969F8 whole entry, looked up): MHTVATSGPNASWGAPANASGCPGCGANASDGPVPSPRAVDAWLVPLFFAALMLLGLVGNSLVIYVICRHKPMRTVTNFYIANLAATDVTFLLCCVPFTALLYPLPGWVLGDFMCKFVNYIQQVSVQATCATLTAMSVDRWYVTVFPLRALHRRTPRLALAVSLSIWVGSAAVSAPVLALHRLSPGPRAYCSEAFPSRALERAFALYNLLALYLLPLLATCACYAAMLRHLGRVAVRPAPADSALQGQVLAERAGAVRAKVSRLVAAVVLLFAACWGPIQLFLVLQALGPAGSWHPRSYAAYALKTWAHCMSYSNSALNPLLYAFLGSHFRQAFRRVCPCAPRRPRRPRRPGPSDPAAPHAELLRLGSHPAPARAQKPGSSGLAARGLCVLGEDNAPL
Procedure, shortened: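 Cell line: HEK293, stable human KISS1R. Dye loading 1 h at 37 C after 18 h culture. Read: kinetic fluorescence, 480/540 nm, 3 min at 1 s intervals.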

[3] = G protein-coupled receptor (GPCR) small molecule agonists, calcium flux assay: HEK293 wild type cell line counter screen (AID 1920065)
Procedure, shortened: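 Tox21 10K compounds, 15 concentrations each in triplicate, pin-transferred in DMSO onto dye-loaded cells; kinetic read at 480/540 nm for 3 min, 1 s intervals.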

[4] = p53 small molecule agonists, cell-based qHTS assay with human liver microsomes (AID 1963577)
Procedure, shortened: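 p53RE-bla reporter cells were pre-incubated 5 h at 37 C, then treated with compounds plus human liver microsomes (0.5 mg/mL final) and NADPH (0.5 mg/mL final) for 16 h at 37 C. Beta-lactamase activity was read by LiveBLAzer fluorescence after 2 h at room temperature.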

[5] = p53 small molecule agonists, cell-based qHTS assay with rat liver microsomes (AID 1963578)
Procedure, shortened: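 p53RE-bla cells were exposed to compounds together with rat liver microsomes (0.5 mg/mL final) and NADPH (0.5 mg/mL final) for 16 h at 37 C, then read by LiveBLAzer beta-lactamase fluorescence after 2 h at room temperature.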

[6] = p53 small molecule agonists, cell-based qHTS assay with human liver microsomes: qHTS cell viability counter screen (AID 1963579); further: nearly all actives have a fitted effect of over 45% in size
Procedure, shortened: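 p53RE-bla cells (4,000/well) were pre-incubated 5 h at 37 C, then given compounds in DMSO plus human liver microsomes (0.5 mg/mL final) and NADPH (0.5 mg/mL final) for 16 h at 37 C. Viability was read by CellTiter-Glo luminescence.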

[7] = p53 small molecule agonists, cell-based qHTS assay with rat liver microsomes: qHTS cell viability counter screen (AID 1963580); further: nearly all actives have a fitted effect of over 45% in size
Procedure, shortened: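 Counter screen for cytotoxicity under metabolic activation: rat liver microsomes and NADPH, 0.5 mg/mL final each, added with compounds to p53RE-bla HCT-116 cells; 16 h at 37 C, then ATP luminescence read.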

[8] = p53 small molecule agonists, cell-based qHTS assay: qHTS cell viability counter screen (AID 1963581); further: nearly all actives have a fitted effect of over 45% in size
Procedure, shortened: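 ATP content measured by luminescence in HCT-116 p53RE-bla cells treated 16 h at 37 C, same wells as the reporter screen.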

[9] = p53 small molecule agonists, cell-based qHTS assay (AID 1963582; active means well fitted activation curve with a large enough effect in the signal ratio in the repeat runs, not every such curve was filed as active; the % refers to the signal ratio)
Procedure, shortened: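 16 h compound exposure (37 C) of p53 response element–bla cells, preceded by 5 h recovery at 37 C/5% CO2; read-out via LiveBLAzer B/G FRET substrate, 2 h RT, fluorescence intensity.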

[10] = cAMP Responsive Elements (CRE) small molecule antagonists, cell-based qHTS assay (AID 1963591; active means well fitted inhibition curve with a large enough effect in the signal ratio in the repeat runs, not every such curve was filed as active; the % refers to the signal ratio)
Procedure, shortened: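 First, CRE-bla HEK293T cells settled 18 h at 37 C. Next, compound and 0.25 uM final NKH477 were applied for 3 h. Last, LiveBLAzer B/G substrate was loaded for 2 h at room temperature.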

[11] = target: Beta-2 adrenergic receptor (Homo sapiens) (UniProt P07550); assay: Adrenergic beta2 receptor (ADRB2) small molecule antagonists, cell-based qHTS assay (AID 1963592); further: series mostly up to about 92 µM; nearly all actives have a fitted effect of over 50% in size
Sequence of Beta-2 adrenergic receptor (Homo sapiens) (P07550 whole entry, looked up): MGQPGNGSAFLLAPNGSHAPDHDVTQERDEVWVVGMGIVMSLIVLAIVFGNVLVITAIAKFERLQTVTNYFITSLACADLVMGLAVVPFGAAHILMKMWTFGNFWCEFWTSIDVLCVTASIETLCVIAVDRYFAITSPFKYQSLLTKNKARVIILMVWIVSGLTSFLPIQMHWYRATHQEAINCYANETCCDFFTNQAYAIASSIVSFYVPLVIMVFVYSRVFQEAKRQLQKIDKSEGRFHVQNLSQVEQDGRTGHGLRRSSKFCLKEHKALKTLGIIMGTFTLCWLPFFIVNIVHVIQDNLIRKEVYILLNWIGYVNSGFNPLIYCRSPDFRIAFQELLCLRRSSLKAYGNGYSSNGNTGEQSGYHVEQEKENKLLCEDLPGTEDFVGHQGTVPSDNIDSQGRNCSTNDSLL
Procedure, shortened: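 Assay format: CHO-ADRB2 cells, 18-20hr seeding at 37C/5% CO2, then compound plus 1nM isoproterenol agonist mix for 0.5hr RT. Homogeneous time-resolved fluorescence cAMP detection after 1hr, expressed as 665/615 nm ratio.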

[12] = target: D(2) dopamine receptor (Homo sapiens) (UniProt P14416); assay: Dopamine D2 receptor (DRD2) small molecule agonists, cell-based qHTS assay (AID 1963594); further: nearly all actives have a fitted effect of over 35% in size
Sequence of D(2) dopamine receptor (Homo sapiens) (P14416 whole entry, looked up): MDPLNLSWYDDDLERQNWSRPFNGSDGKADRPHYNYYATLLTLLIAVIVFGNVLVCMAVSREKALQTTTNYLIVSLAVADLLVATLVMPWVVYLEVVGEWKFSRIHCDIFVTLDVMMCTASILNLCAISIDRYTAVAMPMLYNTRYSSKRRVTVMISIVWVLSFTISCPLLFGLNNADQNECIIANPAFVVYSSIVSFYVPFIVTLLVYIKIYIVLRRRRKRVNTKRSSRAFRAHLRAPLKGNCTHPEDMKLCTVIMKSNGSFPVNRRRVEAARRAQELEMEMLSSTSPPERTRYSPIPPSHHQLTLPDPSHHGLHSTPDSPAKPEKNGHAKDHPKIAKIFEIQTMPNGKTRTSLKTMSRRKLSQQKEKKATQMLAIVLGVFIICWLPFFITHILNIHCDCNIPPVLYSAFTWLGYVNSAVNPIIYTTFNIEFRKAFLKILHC
Procedure, shortened: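 HEK293 cells stably expressing DRD2 were cultured 24 h at 37 C, then given Ro20-1724 (0.1 mM final) and compounds for 10 min at room temperature. NKH477 (200nM) was then added for 30 min. cAMP was read by HTRF.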

[13] = target: D(2) dopamine receptor (Homo sapiens) (UniProt P14416); assay: Dopamine D2 receptor (DRD2) small molecule antagonists, cell-based qHTS assay (AID 1963595; active means well fitted inhibition curve with a large enough effect in the signal ratio in the repeat runs, with a control signal flat; the % refers to the signal ratio)
Procedure, shortened: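 Antagonist mode in DRD2-HEK293 cells: after compound addition with 0.1 mM Ro20-1724, cells received quinpirole (12 nM) and NKH477 (200 nM) for 30 min at room temperature; HTRF cAMP read after 1 h detection.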

[14] = target: 5-hydroxytryptamine receptor 2A (Homo sapiens) (UniProt P28223); assay: 5-hydroxytryptamine receptor 2A (HTR2A) small molecule antagonists, cell-based qHTS assay (AID 1963586); further: nearly all actives have a fitted effect of over 45% in size
Sequence of 5-hydroxytryptamine receptor 2A (Homo sapiens) (P28223 whole entry, looked up): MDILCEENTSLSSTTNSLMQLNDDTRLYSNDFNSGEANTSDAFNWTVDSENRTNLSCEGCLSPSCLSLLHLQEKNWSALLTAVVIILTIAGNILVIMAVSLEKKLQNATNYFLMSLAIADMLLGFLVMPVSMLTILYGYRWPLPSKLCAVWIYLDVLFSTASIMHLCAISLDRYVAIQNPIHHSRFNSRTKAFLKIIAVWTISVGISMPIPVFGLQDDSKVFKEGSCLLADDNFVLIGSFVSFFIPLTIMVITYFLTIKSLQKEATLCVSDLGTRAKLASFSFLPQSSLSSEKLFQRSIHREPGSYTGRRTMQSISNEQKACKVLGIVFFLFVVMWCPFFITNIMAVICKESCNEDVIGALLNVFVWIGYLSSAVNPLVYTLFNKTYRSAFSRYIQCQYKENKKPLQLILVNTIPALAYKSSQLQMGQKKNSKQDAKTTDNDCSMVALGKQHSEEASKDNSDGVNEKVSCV
Procedure, shortened: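 CHO cells stably expressing human HTR2A were plated for 18 h at 37 C, then loaded with calcium dye for 1 h. Compounds were preincubated 5 min at room temperature before DOI (4 nM solution) was added. Kinetic fluorescence was read for 3 min.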

[15] = target: 5-hydroxytryptamine receptor 2A (Homo sapiens) (UniProt P28223); assay: 5-hydroxytryptamine receptor 2A (HTR2A) small molecule agonists, cell-based qHTS assay (AID 1963587); further: nearly all actives have a fitted effect of over 30% in size
Procedure, shortened: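 HTR2A-CHO cells, plated 18 h at 37 C/5% CO2, dye-loaded 1 h at 37 C; compounds in DMSO added by pin tool (agonist mode). Intracellular calcium flux read as kinetic fluorescence on FDSS over 2 min at 1 s intervals.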

[16] = target: Muscarinic acetylcholine receptor M1 (Homo sapiens) (UniProt P11229); assay: Cholinergic receptor muscarinic 1 (CHRM1) small molecule antagonists, cell-based qHTS assay (AID 1963588); further: nearly all actives have a fitted effect of over 40% in size
Sequence of Muscarinic acetylcholine receptor M1 (Homo sapiens) (P11229 whole entry, looked up): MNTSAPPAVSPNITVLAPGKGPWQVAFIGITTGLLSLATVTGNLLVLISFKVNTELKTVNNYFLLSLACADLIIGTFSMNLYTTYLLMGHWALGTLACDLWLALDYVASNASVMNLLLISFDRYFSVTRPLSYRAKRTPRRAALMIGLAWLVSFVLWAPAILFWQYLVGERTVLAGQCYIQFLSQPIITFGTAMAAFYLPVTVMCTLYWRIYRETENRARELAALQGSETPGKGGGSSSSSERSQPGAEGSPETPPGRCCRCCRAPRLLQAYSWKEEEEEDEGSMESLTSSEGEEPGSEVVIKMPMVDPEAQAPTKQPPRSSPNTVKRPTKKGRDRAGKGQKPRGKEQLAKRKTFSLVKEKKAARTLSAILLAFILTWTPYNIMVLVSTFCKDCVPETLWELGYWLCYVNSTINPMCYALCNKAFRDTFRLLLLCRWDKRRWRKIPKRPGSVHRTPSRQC
Procedure, shortened: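 Compounds were tested at 15 concentrations in three independent runs. Dye-loaded CHRM1-CHO cells were exposed 5 min at room temperature before stimulation by acetylcholine added at 50nM. Intracellular calcium was read kinetically on FDSS for 3 min.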

[17] = target: Muscarinic acetylcholine receptor M1 (Homo sapiens) (UniProt P11229); assay: Cholinergic receptor muscarinic 1 (CHRM1) small molecule agonists, cell-based qHTS assay (AID 1963589); further: nearly all actives have a fitted effect of over 35% in size
Procedure, shortened: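 Homogeneous fluorescence calcium flux, agonist mode. Human M1-expressing CHO cells; compound dosed at 15 concentrations, three independent runs; signal sampled every 1 sec.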

[18] = cAMP Responsive Elements (CRE) small molecule agonists, cell-based qHTS assay (AID 1963590)
Procedure, shortened: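 HEK 293T cells stably bearing CRE-bla were plated at 2,000 cells per well and rested 18 h. Compounds, positive controls or DMSO were added for 3 h at 37 C. LiveBLAzer B/G substrate was then loaded for 2 h at room temperature.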

[19] = target: Beta-2 adrenergic receptor (Homo sapiens) (UniProt P07550); assay: Adrenergic beta2 receptor (ADRB2) small molecule agonists, cell-based qHTS assay (AID 1963593);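 further: CHO cells stably overexpressing human ADRB2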
Procedure, shortened: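 CHO cells stably over-expressing ADRB2 were plated overnight at 37C, then dosed with compounds plus a stimulation mix containing 100uM IBMX and 25uM Ro-20-1724 for 0.5hr at room temperature. cAMP was measured by HTRF competition, 1hr.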

Measured: Potency

Sequence of Gonadotropin-releasing hormone receptor (Homo sapiens) (P30968 whole entry, looked up): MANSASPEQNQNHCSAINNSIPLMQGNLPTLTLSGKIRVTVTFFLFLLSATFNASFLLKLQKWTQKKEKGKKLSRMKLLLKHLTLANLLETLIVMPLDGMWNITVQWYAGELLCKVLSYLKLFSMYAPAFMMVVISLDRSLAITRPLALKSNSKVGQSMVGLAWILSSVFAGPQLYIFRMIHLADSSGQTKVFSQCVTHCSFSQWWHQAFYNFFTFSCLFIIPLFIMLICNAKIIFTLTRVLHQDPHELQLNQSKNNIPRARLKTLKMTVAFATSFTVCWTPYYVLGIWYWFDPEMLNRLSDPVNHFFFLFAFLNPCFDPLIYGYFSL

CC1(C)O[C@@H]2C[C@H]3[C@@H]4CCC5=CC(=O)C=C[C@]5(C)[C@@]4(F)[C@@H](O)C[C@]3(C)[C@]2(C(=O)CO)O1
not listed: [14] | [15] | [16] | [17] | [18] | [19]
inactive: all other assays above

CCCC(=O)O
not listed: [4] | [5] | [9]
inactive: all other assays above

CC1(C)O[C@@H]2[C@@H](CO[C@@]3(COS(N)(=O)=O)OC(C)(C)O[C@@H]23)O1
not listed: [2]
inactive: all other assays above

Cc1ccc(S(=O)(=O)O)cc1
not listed: [4] | [5] | [9] | [13] | [14]
inactive: all other assays above

C[Si](C)(C)N[Si](C)(C)C
not listed: [3] | [7]
inactive: all other assays above

COC(=O)c1ccc(C=O)cc1
not listed: [8] | [14]
inactive: all other assays above

CCCCCCCCCC
not listed: [3] | [12]
inactive: all other assays above

Nc1ccc(S(N)(=O)=O)cc1
not listed: [4] | [5] | [6] | [7] | [14] | [15] | [16] | [17]
inactive: all other assays above

CCO[Si](CCCN)(OCC)OCC
not listed: [4] | [15] | [16]
inactive: all other assays above

Reference: PubChem BioAssay (Tox21)
